The supplement of paper PMC10849652
The full data set covers some 7,900 targets. This sample favours those with a hit. About 0.6% of all pairs of compound and target were hits.

Experiments:
Assay in all cases: log2 fold change, soluble protein after heating vs DMSO (PISA); higher = thermal stabilisation; K562 cells, 10 uM, 30 min; active = over 0.2 and 3.5 SD of the protein, either way, in both replicates (recomputed)
[1] = compound: CC[C@@H]1C(=O)N(C)c2cnc(Nc3ccc(C(=O)NC4CCN(C)CC4)cc3OC)nc2N1C1CCCC1
How it was run: (§1)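 K562 cells (2×10^6 cells/mL) were treated with 10 μM compound for 30 min, and aliquots were heated for 3 min over 48°C-58°C. Pooled aliquots were extracted in PBS with 0.5% NP-40 at 4°C, and the supernatant after 21,000xg for 90 min was measured by TMTpro 16plex LC-MS/MS with channel sums equalised. Reported thermal stability, relative to control samples and from duplicates, is a log2 fold change.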

[2] = compound: CC[C@@H]1C(=O)N(C)c2cnc(Nc3ccc(C(=O)N[C@H]4CC[C@H](N5CCN(CC6CC6)CC5)CC4)cc3OC)nc2N1C(C)C [volasertib]
How it was run: as §1

[3] = compound: CC[C@H](C)N1C=C(C2=C(C=C(C=C21)C3=CN=C(C=C3)N4CCNCC4)C(=O)NCC5=C(C=C(NC5=O)C)C)C
How it was run: as §1

[4] = compound: CC[C@H](C)[C@@H](C(=O)N[C@@H]([C@@H](C)O)C(=O)N[C@@H](CC(C)C)C(=O)[C@]1(CO1)C)NC(=O)[C@H]([C@@H](C)CC)N(C)C(=O)C [epoxomicin]
How it was run: as §1

[5] = compound: CCn1c(C(=O)N(C2CC2)C2CC2)cc2c3c(ncn3C)c(Nc3cc(C)n(C)n3)nc21
How it was run: as §1

[6] = compound: CCn1cc(-c2ccnc3[nH]c(-c4cccc(CN(C)C)c4)cc23)c(-c2ccc(NC(=O)N(C)C)cc2)n1
How it was run: as §1

[7] = compound: CN(C)CC(=O)Nc1ccc2[nH]c(=O)c3ccccc3c2c1
How it was run: as §1

[8] = compound: CN(CCOC1=CC=C(C=C1)C[C@H]2C(=O)NC(=O)S2)C3=CC=CC=N3 (racemic) [rosiglitazone]
How it was run: as §1

[9] = compound: CN1C2=C(C3=C1C(=O)N(N=C3)CC4=CC(=CC=C4)N)SC(=C2)S(=O)C
How it was run: as §1

[10] = compound: CN1CCC(CNc2ccc3ncc(-c4cccc(OC(F)(F)F)c4)n3n2)CC1
How it was run: as §1

[11] = compound: CN1CCN(CCOc2cc(OC3CCOCC3)c3c(Nc4c(Cl)ccc5c4OCO5)ncnc3c2)CC1 [saracatinib]
How it was run: as §1

[12] = compound: CN1CCN(c2nc(C3=C(c4c[nH]c5ccccc45)C(=O)NC3=O)c3ccccc3n2)CC1 [sotrastaurin]
How it was run: as §1

[13] = compound: CN1CC[C@H](c2c(O)cc(O)c3c(=O)cc(-c4ccccc4Cl)oc23)[C@H](O)C1 [alvocidib]
How it was run: as §1

[14] = compound: CN1CCc2c(c3ccccc3n2Cc2ccc(C(=O)NO)cc2)C1 [Tubastatin A]
How it was run: as §1

[15] = compound: CNC(=O)C1=CC=CC=C1NC2=NC(=NC=C2Cl)NC3=C(C=C(C=C3)N4CCOCC4)OC
How it was run: as §1

[16] = compound: CNC(=O)c1ccc(Nc2ncc(C(F)(F)F)c(NCc3nccnc3N(C)S(C)(=O)=O)n2)cc1 [defactinib]
How it was run: as §1

[17] = compound: CNCc1ccc(-c2[nH]c3cc(F)cc4c3c2CCNC4=O)cc1 [rucaparib]
How it was run: as §1

[18] = compound: CNc1nc(-c2ccc3c(N)n[nH]c3c2)cc(N2C[C@@H](C(=O)NC3CCCCC3)CC[C@H]2C)n1
How it was run: as §1

[19] = compound: COC(=O)N[C@@H](C)CNc1nccc(-c2cn(C(C)C)nc2-c2cc(Cl)cc(NS(C)(=O)=O)c2F)n1 [encorafenib]
How it was run: as §1

[20] = compound: COC(=O)[C@H](CCSC)NC(=O)C1=C(C=C(C=C1)NC[C@H](CS)N)C2=CC=CC=C2
How it was run: as §1

Measured: log2 fold change

CLUH, A0A494C0R8
inactive: [1] 0.183 | [2] 0.42 | [3] 0.006 | [4] -0.017 | [5] 0.066 | [6] 0.078 | [7] 0.116 | [8] 0.068 | [9] 0.101 | [10] 0.203 | [11] -0.037 | [12] -0.058 | [13] -0.009 | [14] -0.088 | [15] 0.09 | [16] -0.068 | [17] 0.16 | [18] 0.138 | [19] 0.032 | [20] 0.102

CPT1A (UniProt P50416)
Sequence of UniProt P50416 (P50416 whole entry, looked up): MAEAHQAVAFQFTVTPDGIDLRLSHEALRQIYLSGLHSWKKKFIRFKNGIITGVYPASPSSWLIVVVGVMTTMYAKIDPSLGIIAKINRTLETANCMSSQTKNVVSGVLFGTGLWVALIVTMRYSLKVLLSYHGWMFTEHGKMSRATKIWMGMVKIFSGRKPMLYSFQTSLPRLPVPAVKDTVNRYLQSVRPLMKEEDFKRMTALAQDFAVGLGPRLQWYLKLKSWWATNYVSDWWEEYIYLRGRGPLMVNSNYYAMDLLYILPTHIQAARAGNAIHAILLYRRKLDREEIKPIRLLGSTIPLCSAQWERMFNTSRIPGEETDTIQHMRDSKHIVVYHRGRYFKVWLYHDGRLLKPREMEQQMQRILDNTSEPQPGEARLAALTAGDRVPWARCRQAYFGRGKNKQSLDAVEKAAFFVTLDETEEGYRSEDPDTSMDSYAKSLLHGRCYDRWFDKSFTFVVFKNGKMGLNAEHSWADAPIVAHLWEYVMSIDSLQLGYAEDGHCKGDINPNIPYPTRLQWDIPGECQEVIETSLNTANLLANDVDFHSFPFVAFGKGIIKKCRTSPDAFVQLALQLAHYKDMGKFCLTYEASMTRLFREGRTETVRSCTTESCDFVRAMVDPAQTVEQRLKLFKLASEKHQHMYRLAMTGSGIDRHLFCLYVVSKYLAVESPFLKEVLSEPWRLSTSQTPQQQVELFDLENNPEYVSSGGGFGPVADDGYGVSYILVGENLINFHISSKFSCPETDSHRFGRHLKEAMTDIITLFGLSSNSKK
inactive: [1] -0.048 | [2] -0.047 | [3] 0.045 | [4] -0.003 | [5] -0.076 | [6] -0.064 | [7] 0.013 | [8] 0.025 | [9] -0.053 | [11] 0.021 | [12] 0.075 | [14] 0.142 | [15] 0.161 | [16] -0.087 | [17] 0.054 | [18] 0.148 | [19] 0.069 | [20] -0.04
active: [10] 0.333 | [13] 0.578

CAMK2G isoform 6 (UniProt Q13555)
inactive: [1] 0.095 | [2] -0.15 | [3] 0.072 | [4] -0.028 | [5] -0.063 | [6] 0.042 | [7] 0.035 | [8] -0.008 | [9] 0.064 | [10] -0.319 | [11] -0.005 | [12] -0.088 | [13] 0.123 | [14] -0.012 | [15] 0.25 | [16] 0.14 | [17] 0.061 | [18] 0.129 | [19] 0 | [20] -0.074

CIZ1 (UniProt Q9ULV3)
Sequence of UniProt Q9ULV3 (Q9ULV3 whole entry, looked up): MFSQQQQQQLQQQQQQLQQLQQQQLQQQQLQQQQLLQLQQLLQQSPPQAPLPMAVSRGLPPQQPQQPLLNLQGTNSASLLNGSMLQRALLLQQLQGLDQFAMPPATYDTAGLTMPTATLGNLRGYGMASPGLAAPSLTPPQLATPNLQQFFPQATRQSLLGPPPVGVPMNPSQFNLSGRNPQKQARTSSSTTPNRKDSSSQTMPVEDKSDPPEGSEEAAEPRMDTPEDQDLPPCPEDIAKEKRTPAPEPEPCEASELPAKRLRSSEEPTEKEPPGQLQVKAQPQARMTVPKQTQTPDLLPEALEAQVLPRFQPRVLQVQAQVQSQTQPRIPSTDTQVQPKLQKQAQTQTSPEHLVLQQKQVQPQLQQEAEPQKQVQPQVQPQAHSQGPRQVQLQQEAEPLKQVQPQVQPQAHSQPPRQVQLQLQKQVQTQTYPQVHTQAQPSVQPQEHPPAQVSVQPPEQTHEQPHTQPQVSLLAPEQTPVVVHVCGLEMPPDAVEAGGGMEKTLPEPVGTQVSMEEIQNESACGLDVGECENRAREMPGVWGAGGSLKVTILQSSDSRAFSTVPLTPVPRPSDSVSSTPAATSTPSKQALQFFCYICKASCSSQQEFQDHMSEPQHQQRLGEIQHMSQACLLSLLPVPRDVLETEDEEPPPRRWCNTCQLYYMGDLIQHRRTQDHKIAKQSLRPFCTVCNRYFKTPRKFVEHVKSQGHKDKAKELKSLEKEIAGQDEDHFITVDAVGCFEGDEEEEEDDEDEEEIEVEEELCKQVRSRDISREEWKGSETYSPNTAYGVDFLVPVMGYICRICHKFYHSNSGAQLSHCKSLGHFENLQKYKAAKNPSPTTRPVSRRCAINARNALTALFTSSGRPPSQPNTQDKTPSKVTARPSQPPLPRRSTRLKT
inactive: [1] 0.071 | [2] -0.022 | [3] 0.046 | [4] 0.086 | [5] -0.008 | [6] 0.017 | [7] -0.011 | [8] -0.034 | [9] 0.015 | [10] -0.035 | [11] 0.046 | [12] -0.075 | [13] -0.074 | [14] 0.102 | [15] -0.11 | [16] -0.117 | [17] 0.027 | [18] -0.109 | [19] -0.038 | [20] -0.001

CS (UniProt O75390)
Sequence of UniProt O75390 (O75390 whole entry, looked up): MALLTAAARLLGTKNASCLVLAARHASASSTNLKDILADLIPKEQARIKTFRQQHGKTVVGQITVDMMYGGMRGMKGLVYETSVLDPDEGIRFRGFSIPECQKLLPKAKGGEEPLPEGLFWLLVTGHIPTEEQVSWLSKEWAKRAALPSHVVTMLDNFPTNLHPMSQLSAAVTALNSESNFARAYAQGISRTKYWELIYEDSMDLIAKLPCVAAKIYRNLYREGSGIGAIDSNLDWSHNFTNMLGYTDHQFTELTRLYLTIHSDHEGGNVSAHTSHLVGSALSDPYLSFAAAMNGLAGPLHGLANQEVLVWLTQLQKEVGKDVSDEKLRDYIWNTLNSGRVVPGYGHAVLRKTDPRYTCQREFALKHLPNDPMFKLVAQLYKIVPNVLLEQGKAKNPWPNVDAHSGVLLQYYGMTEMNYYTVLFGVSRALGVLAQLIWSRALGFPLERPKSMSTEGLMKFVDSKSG
inactive: [1] 0.04 | [2] 0.158 | [3] 0.027 | [4] 0.01 | [5] 0.032 | [6] -0.059 | [7] 0.032 | [8] 0.083 | [9] -0.088 | [11] -0.001 | [12] 0.02 | [13] -0.074 | [14] -0.015 | [15] 0.011 | [16] -0.069 | [17] 0.022 | [18] -0.055 | [19] -0.042 | [20] -0.002
active: [10] -0.222

COPS3 (UniProt Q9UNS2)
inactive: [1] 0.001 | [2] -0.017 | [3] -0.001 | [4] 0.054 | [5] 0 | [6] -0.014 | [7] -0.017 | [8] 0.007 | [9] -0.038 | [10] -0.03 | [11] -0.016 | [12] 0.02 | [13] -0.019 | [14] -0.025 | [15] -0.021 | [16] -0.023 | [17] -0.037 | [18] -0.013 | [19] -0.003 | [20] 0.033

COQ9 (UniProt O75208)
Sequence of UniProt O75208 (O75208 whole entry, looked up): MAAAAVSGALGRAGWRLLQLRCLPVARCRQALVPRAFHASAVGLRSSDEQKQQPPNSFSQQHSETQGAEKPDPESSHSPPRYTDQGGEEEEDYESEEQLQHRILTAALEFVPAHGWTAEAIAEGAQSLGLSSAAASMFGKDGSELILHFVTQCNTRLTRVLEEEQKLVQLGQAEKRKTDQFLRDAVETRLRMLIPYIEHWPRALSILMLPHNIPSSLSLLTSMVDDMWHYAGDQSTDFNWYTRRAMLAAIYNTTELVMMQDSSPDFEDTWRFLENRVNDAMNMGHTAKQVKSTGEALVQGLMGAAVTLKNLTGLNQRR
inactive: [1] -0.04 | [2] -0.05 | [3] 0.001 | [4] -0.041 | [5] -0.022 | [6] 0.002 | [7] 0.018 | [8] 0.025 | [9] -0.057 | [10] -0.135 | [11] -0.009 | [12] -0.052 | [13] -0.041 | [14] -0.045 | [15] -0.047 | [16] -0.045 | [17] 0.001 | [18] 0.042 | [19] -0.013 | [20] -0.016

CEPT1 (UniProt Q9Y6K0)
inactive: [1] -0.186 | [2] -0.231 | [3] -0.066 | [4] -0.043 | [5] 0.039 | [6] -0.025 | [7] 0.059 | [8] 0.067 | [9] -0.072 | [10] 0.03 | [11] 0.015 | [12] 0.033 | [13] 0.029 | [14] 0.042 | [15] 0.001 | [16] -0.005 | [17] -0.126 | [18] -0.056 | [19] 0.052 | [20] -0.056

CSK (UniProt P41240)
Sequence of UniProt P41240 (P41240 whole entry, looked up): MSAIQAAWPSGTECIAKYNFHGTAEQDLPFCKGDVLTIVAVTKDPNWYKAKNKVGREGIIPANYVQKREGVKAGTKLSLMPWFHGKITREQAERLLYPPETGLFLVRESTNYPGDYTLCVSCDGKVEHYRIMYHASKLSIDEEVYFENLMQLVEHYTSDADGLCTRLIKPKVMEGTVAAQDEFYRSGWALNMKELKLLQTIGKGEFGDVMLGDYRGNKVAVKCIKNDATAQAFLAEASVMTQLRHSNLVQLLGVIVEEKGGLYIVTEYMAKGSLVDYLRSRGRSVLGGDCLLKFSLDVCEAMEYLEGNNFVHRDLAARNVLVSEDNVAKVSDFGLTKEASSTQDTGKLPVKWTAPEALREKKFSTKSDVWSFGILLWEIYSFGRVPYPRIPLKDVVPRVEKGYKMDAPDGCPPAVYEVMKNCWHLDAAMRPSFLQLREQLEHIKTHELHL
inactive: [1] -0.132 | [3] 0.05 | [4] 0.014 | [5] -0.013 | [6] -0.075 | [7] 0.024 | [8] 0.032 | [9] -0.011 | [10] -0.147 | [11] -0.01 | [12] -0.069 | [13] -0.102 | [14] 0.048 | [15] 0.097 | [16] -0.105 | [17] -0.008 | [18] 0.007 | [19] 0.013 | [20] -0.048
active: [2] -0.306

CHP1 (UniProt Q99653)
Sequence of UniProt Q99653 (Q99653 whole entry, looked up): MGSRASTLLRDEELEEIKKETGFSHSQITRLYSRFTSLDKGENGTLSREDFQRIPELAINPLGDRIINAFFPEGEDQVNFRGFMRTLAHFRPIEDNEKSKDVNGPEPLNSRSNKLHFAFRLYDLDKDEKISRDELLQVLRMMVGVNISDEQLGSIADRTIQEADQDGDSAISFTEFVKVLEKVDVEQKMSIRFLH
inactive: [1] -0.069 | [2] -0.036 | [3] 0.033 | [4] 0.061 | [5] -0.006 | [6] -0.007 | [7] 0.063 | [8] -0.005 | [9] 0.034 | [10] -0.028 | [11] -0.09 | [12] 0.068 | [13] -0.046 | [14] 0.041 | [15] 0.085 | [16] -0.006 | [17] 0.068 | [18] -0.219 | [19] -0.016 | [20] 0.021

CDC26 (UniProt Q8NHZ8)
Sequence of UniProt Q8NHZ8 (Q8NHZ8 whole entry, looked up): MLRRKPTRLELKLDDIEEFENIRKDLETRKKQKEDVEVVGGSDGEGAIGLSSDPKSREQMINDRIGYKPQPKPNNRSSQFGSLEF
inactive: [1] 0.06 | [2] 0.037 | [3] -0.068 | [4] -0.031 | [5] 0.085 | [6] 0.003 | [7] 0.158 | [8] -0.008 | [9] 0.107 | [10] 0.131 | [11] 0.032 | [12] -0.022 | [13] 0.026 | [14] 0 | [15] -0.032 | [16] -0.11 | [17] 0.112 | [18] -0.013 | [19] -0.051 | [20] -0.234

CES2 isoform 4 (UniProt O00748)
Sequence of UniProt O00748 (O00748 whole entry, looked up): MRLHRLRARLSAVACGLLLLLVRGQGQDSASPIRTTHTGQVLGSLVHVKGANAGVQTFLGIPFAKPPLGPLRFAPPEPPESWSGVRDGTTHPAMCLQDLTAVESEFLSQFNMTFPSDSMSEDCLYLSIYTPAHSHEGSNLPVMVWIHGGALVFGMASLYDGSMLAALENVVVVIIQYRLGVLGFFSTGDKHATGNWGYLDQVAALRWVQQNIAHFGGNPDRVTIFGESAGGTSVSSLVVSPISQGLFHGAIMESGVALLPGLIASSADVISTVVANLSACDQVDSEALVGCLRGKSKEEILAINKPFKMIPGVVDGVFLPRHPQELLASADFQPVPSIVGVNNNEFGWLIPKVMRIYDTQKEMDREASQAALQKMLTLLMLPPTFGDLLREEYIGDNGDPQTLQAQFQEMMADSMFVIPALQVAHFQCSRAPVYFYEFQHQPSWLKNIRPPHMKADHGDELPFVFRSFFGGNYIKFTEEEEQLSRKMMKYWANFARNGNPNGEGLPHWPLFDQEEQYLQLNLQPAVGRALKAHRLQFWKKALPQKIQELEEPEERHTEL
inactive: [1] 0.033 | [2] 0.108 | [3] 0.1 | [4] -0.168 | [5] 0.187 | [6] -0.012 | [7] -0.02 | [8] 0.023 | [9] 0.034 | [10] 0.054 | [11] 0.04 | [12] 0.196 | [13] 0.065 | [14] 0.115 | [15] 0.247 | [16] -0.164 | [17] 0.3 | [18] 0.218 | [19] -0.145 | [20] 0.044

CPT2 (UniProt P23786)
inactive: [1] 0.235 | [3] -0.019 | [4] 0.011 | [5] 0.109 | [6] 0.384 | [7] 0.088 | [8] 0.056 | [9] -0.136 | [11] -0.089 | [12] -0.136 | [13] -0.062 | [14] 0.032 | [15] 0.147 | [16] -0.164 | [17] -0.096 | [18] 0.363 | [19] -0.074 | [20] -0.057
active: [2] 0.912 | [10] -0.613

COA6 isoform 2 (UniProt Q5JTJ3)
Sequence of UniProt Q5JTJ3 (Q5JTJ3 whole entry, looked up): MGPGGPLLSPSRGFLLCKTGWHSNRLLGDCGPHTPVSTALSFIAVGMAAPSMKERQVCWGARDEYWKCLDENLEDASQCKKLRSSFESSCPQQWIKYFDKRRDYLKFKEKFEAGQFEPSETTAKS
inactive: [1] 0.045 | [2] 0.04 | [3] -0.004 | [4] 0.079 | [5] -0.069 | [6] 0.045 | [7] -0.023 | [8] -0.055 | [9] -0.16 | [10] 0.022 | [11] 0.175 | [12] 0.063 | [13] 0.012 | [14] 0.07 | [15] 0.354 | [16] -0.022 | [17] -0.068 | [18] 0.138 | [19] -0.055 | [20] 0.072

CPSF3 (UniProt Q9UKF6)
Sequence of UniProt Q9UKF6 (Q9UKF6 whole entry, looked up): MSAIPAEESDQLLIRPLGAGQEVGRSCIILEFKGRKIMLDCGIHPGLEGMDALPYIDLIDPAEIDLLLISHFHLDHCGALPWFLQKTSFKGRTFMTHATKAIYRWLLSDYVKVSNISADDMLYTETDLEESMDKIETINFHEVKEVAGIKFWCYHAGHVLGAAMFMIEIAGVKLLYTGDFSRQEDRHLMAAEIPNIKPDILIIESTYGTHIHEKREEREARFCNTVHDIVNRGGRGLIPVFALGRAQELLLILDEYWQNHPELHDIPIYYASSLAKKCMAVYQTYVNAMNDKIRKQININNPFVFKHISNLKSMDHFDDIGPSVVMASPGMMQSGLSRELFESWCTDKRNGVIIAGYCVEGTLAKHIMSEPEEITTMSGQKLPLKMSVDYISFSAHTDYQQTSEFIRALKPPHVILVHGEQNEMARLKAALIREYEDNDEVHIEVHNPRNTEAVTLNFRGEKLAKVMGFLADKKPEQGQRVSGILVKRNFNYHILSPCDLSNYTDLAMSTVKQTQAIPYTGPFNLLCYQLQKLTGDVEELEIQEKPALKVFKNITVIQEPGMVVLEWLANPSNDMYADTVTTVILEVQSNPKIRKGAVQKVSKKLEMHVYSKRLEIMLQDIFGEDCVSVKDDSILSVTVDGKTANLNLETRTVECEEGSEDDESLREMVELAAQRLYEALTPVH
inactive: [1] -0.105 | [3] 0.043 | [4] -0.013 | [5] -0.032 | [6] -0.008 | [7] 0.033 | [8] 0.014 | [9] -0.032 | [10] 0.003 | [11] 0.009 | [12] -0.086 | [13] -0.052 | [14] 0.04 | [15] 0.07 | [16] -0.098 | [17] -0.011 | [18] -0.049 | [19] 0.03 | [20] -0.009
active: [2] -0.252

COX15 (UniProt Q7KZN9)
Sequence of UniProt Q7KZN9 (Q7KZN9 whole entry, looked up): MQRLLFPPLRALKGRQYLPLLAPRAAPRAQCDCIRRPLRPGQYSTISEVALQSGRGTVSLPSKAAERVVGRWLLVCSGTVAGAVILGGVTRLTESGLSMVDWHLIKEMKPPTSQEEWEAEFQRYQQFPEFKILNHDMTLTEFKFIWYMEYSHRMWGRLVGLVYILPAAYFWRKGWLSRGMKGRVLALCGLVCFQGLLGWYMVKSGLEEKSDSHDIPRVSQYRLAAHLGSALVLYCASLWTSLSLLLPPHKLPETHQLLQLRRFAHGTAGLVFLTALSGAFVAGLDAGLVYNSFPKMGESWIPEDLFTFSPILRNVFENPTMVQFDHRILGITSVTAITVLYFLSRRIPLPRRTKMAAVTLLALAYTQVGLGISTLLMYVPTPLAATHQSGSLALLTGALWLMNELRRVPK
active: [17] -0.236
inactive: [1] 0.057 | [2] 0.023 | [3] -0.037 | [4] -0.018 | [5] 0.05 | [6] 0.021 | [7] 0.006 | [8] 0.085 | [9] -0.044 | [10] -0.015 | [11] 0.071 | [12] 0.004 | [13] -0.015 | [14] -0.009 | [15] -0.008 | [16] -0.003 | [18] -0.017 | [19] 0.023 | [20] 0.002
